Shown are actives, neighbours in structure and some others; about 12% of the full set was active somewhere.
Sfp PPTase inh = qHTS Assay for Inhibitors of Bacillus subtilis Sfp phosphopantetheinyl transferase (PPTase). 4'-phosphopantetheinyl transferase ffp (Bacillus subtilis), Q9F4F7. Biochemical Sfp PPTase activity, qHTS. Potency, µM, for the others: largest response in the series, negative = inhibition, actives largely listed as inhibitors. 3.5% of 310,000 active;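 further: the enzyme is Sfp with the accession as filed and its product quenches rhodamine fluorescence; 0% = enzyme reaction without inhibitor and -100% = no enzyme wells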
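Compounds were incubated with enzyme (final 15 nM) for 15 min at room temperature before substrate addition started the reaction. Fluorescence at 525 nm excitation, 598 nm emission was recorded immediately and after 30 minutes.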
G9a block = qHTS Assay for Inhibitors of Histone Lysine Methyltransferase G9a; AID 504332, 2011; 8.8% of 350,000 active; Potency, µM (top dose mostly 102 µM), without a hit: at the top dose activity, negative = inhibition, hits mostly inhibitors; G9a H3K9 monomethylation, AlphaScreen, 2 h; further: on the % scale 0 is the no-effect control and ±100 the full control effect; nearly all actives have a fitted effect of over 75% in size
Target sequence (Q96KQ7 913-1193 limits assumed): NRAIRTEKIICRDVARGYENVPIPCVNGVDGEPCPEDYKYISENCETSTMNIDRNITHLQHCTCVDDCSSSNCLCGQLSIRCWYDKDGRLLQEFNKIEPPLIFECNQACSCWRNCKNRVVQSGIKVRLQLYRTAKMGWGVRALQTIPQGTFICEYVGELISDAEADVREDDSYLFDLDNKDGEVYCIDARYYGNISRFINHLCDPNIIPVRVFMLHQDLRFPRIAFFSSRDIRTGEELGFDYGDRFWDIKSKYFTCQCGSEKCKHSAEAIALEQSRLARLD
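G9a (20 nM) was preincubated 15 min with compound, then reacted 2 h at room temperature with 500 nM biotin-H3K9 peptide and 20 µM SAM. Monomethyl-H3K9 detected by AlphaScreen using anti-H3K9me1 antibody.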
HP1b chromo inh = HTS for Inhibitors of HP1-beta Chromodomain Interactions with Methylated Histone Tails; Chromobox protein homolog 1 (Homo sapiens), P83916; AlphaScreen HP1-beta / biotin-H3K9me3 peptide binding; Potency, µM (top dose mostly 114 µM), for the others: at the highest dose activity change, negative = inhibition, hits mostly inhibitors; 0.56% of 390,000 active; AID 540317, 2011; further: nearly all actives have a fitted effect of over 70% in size
Target sequence (P83916 whole entry, looked up): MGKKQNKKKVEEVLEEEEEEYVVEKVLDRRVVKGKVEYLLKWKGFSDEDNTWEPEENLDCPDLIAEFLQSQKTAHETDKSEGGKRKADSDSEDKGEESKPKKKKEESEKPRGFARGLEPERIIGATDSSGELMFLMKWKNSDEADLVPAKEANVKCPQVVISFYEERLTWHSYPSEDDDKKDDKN
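HP1-beta protein (50 nM final) preincubated 30 min at room temperature with biotinylated H3(1-18)K9me3 peptide (50 nM) in PBS pH 7.4, 0.01% Tween-20, then compound added for 30 min. AlphaScreen streptavidin donor/nickel chelate acceptor beads (10 ug/mL final), 30 min dark, luminescence read.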
JMJD2A Tudor inh = qHTS Assay for Inhibitors of JMJD2A-Tudor Domain. Lysine-specific demethylase 4A (Homo sapiens), O75164. AlphaScreen JMJD2A-Tudor / H3K4me3 peptide binding. Potency, µM (highest dose often 114 µM), without a hit: at the top dose activity change, negative = inhibition, hits mostly inhibitors. 4.4% of 390,000 active; further: on the % scale 0 is the no-effect control and ±100 the full control effect; nearly all actives have a fitted effect of over 50% in size
L3MBTL1 inh = qHTS Assay for the Inhibitors of L3MBTL1; AID 485360, 2010; 0.66% of 230,000 active; AlphaScreen L3MBTL1–H3K9me1 peptide binding; Potency, µM (titrated, usually from 57.1 µM), without a hit: at the top dose activity, negative = inhibition, actives largely listed as inhibitors; Lethal(3)malignant brain tumor-like protein 1 (Homo sapiens), Q9Y468; further: on the % scale 0 is the no-effect control and ±100 the full control effect; nearly all actives have a fitted effect of over 60% in size
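Read-out is AlphaScreen signal from streptavidin donor and nickel chelate acceptor beads (10 ug/mL final each) bridging L3MBTL1 (50 nM) and biotinylated K9-monomethylated H3(1-15) peptide (75 nM), after 30 min compound exposure at room temperature.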
BAZ2B block = qHTS Assay for Inhibitors of BAZ2B; Bromodomain adjacent to zinc finger domain protein 2B (Homo sapiens), Q9UIF8; AlphaScreen BAZ2B-H3K14Ac peptide displacement; Potency, µM (titrated, usually from 114 µM), inactives show top-dose activity change, negative = inhibition, usual class: inhibitors; 4.4% of 360,000 active; AID 504333, 2011; further: on the % scale 0 is the no-effect control and ±100 the full control effect; nearly all actives have a fitted effect of over 60% in size
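Protein-peptide AlphaScreen: BAZ2B 50 nM, b-H3K14Ac 50 nM, 1x PBS pH 7.4 + 0.01% Tween-20. Preincubation 30 min RT; cpd 30 min RT (top 110 uM); beads 20 min RT, light-protected.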
The depositor's hits bear a star; ? = inconclusive; . = not tested or not shown; [ ] = dose if it differs, or a comment. The call rests on the fitted dose curve; in most records, active means well fitted curve in the direction sought with a large enough effect; inconclusive means small, poorly fitted or top-dose-only effect, or another doubt; inactive means no such curve, though single readings can be large; an effect the other way counts as inactive or inconclusive. Potency means the concentration at half of the fitted maximal effect.

SMILES	Sfp PPTase inh	G9a block	HP1b chromo inh	JMJD2A Tudor inh	L3MBTL1 inh	BAZ2B block
NS(=O)(=O)c1ccc(N=Nc2c(O)ccc3ccccc23)cc1	13%	35µM*	-12%	-28%	-19%	?
COc1ccccc1-n1c(C)cc(/C=C2\C(=N)N3N=C(CC(=O)N4CCOCC4)SC3=NC2=O)c1C	12%	-15%	51%	10%	.	50µM*
C/C(=N\Nc1cccc(C(=O)O)c1)c1ccc(Cl)s1	-7%	22µM*	-3%	?	.	?
O=C(Nc1ccc2c(c1)nc1n2CCN(C2CCCCC2)C1)c1ccco1	79µM*	-136%[59 µM]	27%	-15%[11.4 µM]	.	-11%
CC1(C)O[C@@H]2[C@@H](O1)C(c1ccccc1)(c1ccccc1)OP(=O)(O)OC2(c1ccccc1)c1ccccc1	-4%	.	.	.	.	.
Cn1c(=O)c([N+](=O)[O-])c(NCc2ccc3c(c2)OCO3)c2ccccc21	50µM*	.	23%	-21%	-4%	-19%
O=C(CN1C(=O)C2CC=CCC2C1=O)Nc1ccc(F)cc1F (stereo not given)	.	-6%[12.7 µM]	25%	-7%	4%	-5%
COc1ccc(-n2c(Cn3nc(C(F)(F)F)cc3C)n[nH]c2=S)cc1	0%	7.9µM*	27%	?	3%	0%
Cc1ccc(C(=O)NNC(=O)COc2ccc(Cl)cc2C)o1	.	6%[12.7 µM]	40%	3%	-3%	2%
N#Cc1ccc(/C=C/C(=O)c2cccnc2)cc1	50µM*	25µM*	17%	-28%	6%	.
C=C(C)CSc1nc2nc(C)c(Br)cc2[nH]1	8%	7.1µM*	.	.	.	1%
COc1ccc(CNCCC(c2ccc3c(c2)OCO3)c2ccccc2OC)cc1 (stereo not given)	.	?	-2%	?	.	?
Cc1ccc(NC(=O)CNC(=O)N2CC(=O)Nc3ccccc32)cc1F	17%	11%	4%	?	.	-3%
Clc1ccccc1OCc1nnc2n1CCCCC2	12%	1%	35%	-9%[11.4 µM]	.	-17%
COc1ccc(-c2csc3nc(-c4cccnc4)nc(N4CCC(C(N)=O)CC4)c23)cc1OC	-32%	?	4%	-29%	0%	-32%
C/C(=N\NC(=O)C(=O)Nc1cccc(C(F)(F)F)c1)c1ccc(Cl)s1	2%	-2%[59 µM]	28%	-12%	-2%	-7%
Cc1ccnc(N=O)c1	.	.	?	20µM*	4%	.
O=C(CNc1ccc(Br)cc1)c1ccc(O)cc1	40µM*	45µM*	-13%	?	.	1%
CC1CCN(S(=O)(=O)c2ccc3c(c2)N(CC(=O)NCc2ccccc2Cl)C(=O)CS3)CC1	.	-21%[59 µM]	4%	-36%	.	-2%
C[C@H](CO)N1C[C@H](C)[C@@H](CN(C)Cc2ccncc2)Oc2ccc(NC(=O)CCCCCC(=O)Nc3ccccc3N)cc2C1=O	.	.	42%	-12%	2%	.
COc1cc(CNCc2ccccc2)cc(Cl)c1OC	-1%	?	32%	3%	8%	-19%
Cn1cccc1/C=C1\SC(=S)N(NC(=O)c2cccc(Cl)c2)C1=O	-24%	22µM*	?	28µM*	-16%	28µM*
CCN(c1ccccc1)S(=O)(=O)c1ccc(C(=O)Nc2cc(C)ccn2)cc1	.	15%[59 µM]	39%	-8%	-3%	6%
CC1CCN(CC(=O)Nc2ccc(S(=O)(=O)N3CCCCC3)cc2)CC1	-5%	.	24%	-6%	12%	7%
O=C(CSc1ccc(-c2ccncc2)nn1)c1ccccc1	8%	25µM*	16%	-18%	.	-2%
SMILES	Sfp PPTase inh	G9a block	HP1b chromo inh	JMJD2A Tudor inh	L3MBTL1 inh	BAZ2B block
C[C@H](CCCC(C)(C)O)[C@H]1CC[C@H]2[C@@H]3CC=C4C[C@@H](O)CC[C@]4(C)[C@H]3CC[C@]12C	13%	5%[12.7 µM]	.	.	.	.
S=c1[nH]nc(-c2cccnc2)n1C1CCCCC1	-19%	20µM*	26%	5µM*	9%	4%
O=C(CNC1CCCC1)Nc1ccc(N2CCCCCC2)cc1	?	5.6µM*	40µM*	2.8µM*	-24%	22µM*
O=C(O)Cc1c[nH]c2ccccc12	.	.	1%	-30%	.	.
CCOc1ccc(N2CC(O)Cn3c2nc2c3c(=O)n(CCCc3ccccc3)c(=O)n2C)cc1 (stereo not given)	2%	2.5µM*	13%	-22%	.	-6%
CCC(C)(C)n1nnnc1C(c1cc2cc3c(cc2[nH]c1=O)OCO3)N1CCN(C)CC1 (stereo not given)	11%	1%	25%	4%	-3%	10%
Cc1cc(C)nc(SCc2n[nH]c(=S)n2C)n1	-10%	7.1µM*	26%	40µM*	?	12%
O=C1/C(=C/c2cccs2)SC(=S)N1CC(=O)N1CCCCC1CCO (stereo not given)	-11%	71µM*	39%	0%	.	?
CCOc1ccccc1C(=O)N(Cc1ccco1)C1CCS(=O)(=O)C1 (stereo not given)	50µM*	?	47%	-11%	2%	-7%
O=c1[nH]c(=S)[nH]cc1Oc1ccc(Br)cc1Br	.	.	59%	-20%	.	.
O=C(N/C=N/O)C1=NOC(CNc2ncc(C(F)(F)F)cc2Cl)C1 (stereo not given)	9%	45µM*	11%	-4%	.	-10%
Nc1c(C(=O)c2ccccc2O)cnn1-c1ccc(S(=O)(=O)N2CCOCC2)cc1[N+](=O)[O-]	-2%	-19%	.	.	-4%	-16%
Fc1ccccc1OCCCN1CCOCC1	?	?	?	4.5µM*	.	?
O=C1/C(=C/c2cccc(Br)c2)SC(=S)N1/N=C/c1cc([N+](=O)[O-])ccc1O	-18%	40µM*	-4%	?	.	35µM*
CC(C)(C)C1CCc2onc(C(=O)Nc3ccc(F)cc3F)c2C1 (stereo not given)	-2%	19%[59 µM]	64%	2%	6%	7%
